In PubChem BioAssay (NCI):
Compounds without any hit were thinned out: in the full panel of roughly 79,000, 15% have a hit. Rule as the data show it: active = growth inhibition above about 70%; inactive = the rest.

Key:
[1] = NCI Yeast Anticancer Drug Screen. Data for the rad50 strain (AID 155);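 also: 0% = growth of vehicle-only cultures of the same strain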; settings: S. cerevisiae rad50 strain growth inhibition; at 50.0 µM; stronger effect = higher value
Procedure, shortened: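 Vehicle-treated cultures provide the reference for the growth inhibition reported for compound-exposed, repair-deficient yeast.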

[2] = NCI Yeast Anticancer Drug Screen. Data for the mec2-1 strain (AID 157); settings: S. cerevisiae mec2-1 strain, at 50.0 µM, stronger effect = higher value
Procedure, shortened: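 Mutant yeast (mec2-1) grown with compound; growth inhibition relative to vehicle control reported.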

[3] = NCI Yeast Anticancer Drug Screen. Data for the sgs1 mgt1 strain (AID 161);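 also: 0% = growth of cultures given vehicle only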; settings: S. cerevisiae sgs1 mgt1 strain, at 50.0 µM, stronger effect = higher value
Procedure, shortened: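 Percent growth inhibition was derived by comparing compound-exposed mutant yeast with vehicle-exposed cultures. The strain carries alterations in DNA damage repair.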

[4] = NCI Yeast Anticancer Drug Screen. Data for the cln2 rad14 strain (AID 165);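 also: 0% = growth equal to vehicle treated cultures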; settings: S. cerevisiae cln2 rad14 strain, at 50.0 µM, stronger effect = higher value
Procedure, shortened: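 Readout is yeast growth inhibition versus vehicle-treated controls, using a strain with cln2 and rad14 alterations exposed to compound.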

[5] = NCI Yeast Anticancer Drug Screen. Data for the bub3 strain (AID 167); settings: S. cerevisiae bub3 mutant strain, at 50.0 µM, stronger effect = higher value
Procedure, shortened: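 Mutant yeast screening strain plus compound; vehicle-treated cultures serve as the 0% inhibition reference.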

[6] = NCI Yeast Anticancer Drug Screen. Data for the mlh1 rad18 strain (AID 175); settings: S. cerevisiae mlh1 rad18 strain growth inhibition; at 50.0 µM; stronger effect = higher value
Procedure, shortened: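 Genetically defined yeast (DNA repair-deficient) exposed to compounds; growth inhibition determined relative to vehicle.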

Measured: growth inhibition

CC1(C)C=C(S(=O)(=O)c2ccccc2)Oc2ccccc2O1
inactive: [1] 15.3% | [2] 8% | [3] 24.2% | [4] 9.2% | [5] 47.8% | [6] 31.9%

CC(CO)NCc1ccccc1 (stereo not drawn)
inactive: [1] -18.2% | [2] -14.9% | [3] -1.95% | [4] 3.95% | [5] -29.6% | [6] 3.95%

CC[Si](CC)(CC)[Si](c1ccccc1)(c1ccccc1)c1ccccc1
inactive: [1] 42.1% | [2] 32% | [3] 17.1% | [4] 8.8% | [5] -17.4% | [6] 48.8%

CN(C)CCC(=O)Cc1ccccc1
inactive: [1] -8.8% | [2] -12.3% | [3] -4.55% | [4] -8.15% | [5] -26.1% | [6] 0.95%

CCn1nnc2c(C(N)=O)ncn2c1=O
inactive: [1] 0.6% | [2] -38.7% | [3] -44.1% | [4] 14.1% | [5] -14.8% | [6] -16.6%

NC(CSCCSCCSCC(N)C(=O)O)C(=O)O (stereo not drawn)
inactive: [1] -4.45% | [2] 0.1% | [3] 11.2% | [4] -9.05% | [5] -38.4% | [6] -4.5%

N#C/C(=C\C=C\c1ccccc1)C(N)=O
inactive: [1] -57.8% | [2] -27.6% | [3] -27.4% | [4] -7.45% | [5] -51.5% | [6] -49.8%

CN(C)NC(=O)Nc1cccc2ccccc12
inactive: [1] -25.2% | [2] -22.3% | [3] -6.15% | [4] -22.4% | [5] -26.9% | [6] -20.4%

O=C(O)CNC1CCCC1
inactive: [1] -1.3% | [2] 3.65% | [3] 4.35% | [4] -1.6% | [5] 4.95% | [6] -15.1%

N/N=C(\C(=O)Nc1c(Cl)cc([N+](=O)[O-])cc1Cl)C(c1cnc2ccc([N+](=O)[O-])cc2n1)[N+](=O)[O-] (stereo not drawn)
inactive: [1] -38.7% | [2] 0.7% | [3] 10.4% | [4] 15.1% | [5] -23.5% | [6] -26.6%

CC(C)(O)CC(C)(c1ccccc1)c1ccccc1
inactive: [1] -9.95% | [2] 0.75% | [3] -1.25% | [4] -39% | [5] -13.1% | [6] -15.2%

CCOc1cc(C(=O)O)cc(OCC)n1
inactive: [1] -0.1% | [2] -9.45% | [3] 9.2% | [4] -29.4% | [5] 8.95% | [6] 3.05%

CN(C)c1cccc([N+](=O)[O-])c1
inactive: [1] -54.5% | [2] -11% | [3] -44.6% | [4] -32.5% | [5] -35.4% | [6] -48.8%

CCN(CC)CCN(Cc1ccccc1)C(=S)NC(=O)c1ccccc1
inactive: [1] -4.35% | [2] 2.15% | [3] -5.25% | [4] -5.8% | [5] 7.35% | [6] -19.5%

CCOC(=O)C(NC(=O)c1ccccc1)(Nc1ccc(S(=O)(=O)Nc2ncccn2)cc1)C(F)(F)F (stereo not drawn)
inactive: [1] 1.1% | [2] -17.4% | [3] -16.8% | [4] -4.55% | [5] -12.7% | [6] 16.9%

O=C(O)C1CCN(C(=O)Cc2c3ccccc3cc3ccccc23)CC1
inactive: [1] 20.9% | [2] 3.9% | [3] -3.45% | [4] -2.5% | [5] -6.85% | [6] 22.7%

Nc1ccc(S(=O)(=O)N/N=C/c2ccccc2)cc1
inactive: [1] 10.2% | [2] -0.4% | [3] 12.1% | [4] 34.4% | [5] -34% | [6] 29.8%

S=C1CSc2c(cnc3ccccc23)N1
inactive: [1] -4.05% | [2] -6% | [3] 7% | [4] 18.8% | [5] 18.2% | [6] 6.95%

COCCN1CCC(CO)C1 (stereo not drawn)
inactive: [1] 4.85% | [2] 11.5% | [3] 20.1% | [4] 2.05% | [5] 11.9% | [6] 10.5%

COc1cc(C2c3cc4c(cc3OC(C)(OC)C2C(C)=O)OCO4)cc(OC)c1O (stereo not drawn)
inactive: [1] 4.05% | [2] -6.25% | [3] -24.6% | [4] -2.9% | [5] -1.2% | [6] -0.35%

Cc1ccc(Oc2ccc(C(=O)c3cccc(C(=O)c4ccc(Oc5ccc(C)cc5)cc4)n3)cc2)cc1
inactive: [1] -18.6% | [2] 2.05% | [3] -38.2% | [4] -28.2% | [5] -15.3% | [6] -24.9%

CC(=O)O[C@H]1CCN2C(=O)C=CC(OCc3ccccc3)C12 (stereo partly drawn)
inactive: [1] 3.8% | [2] -15.3% | [3] 11.1% | [4] 13.2% | [5] -5.95% | [6] 3.6%

CC(=O)Nc1nnc(SCc2ccccc2)s1
inactive: [1] 9% | [2] 6.35% | [3] -4.4% | [4] -10% | [5] 3.4% | [6] -20.6%

CN(C)C=Nc1cccc2c1NSN2
inactive: [1] 5.5% | [2] -6.4% | [3] -1.35% | [4] 29.1% | [5] 13.4% | [6] 33.1%

O=c1[nH]c(=O)n(COCc2ccccc2)c2ccccc12
inactive: [1] 5.1% | [2] -12.2% | [3] 65.2% | [4] 12.7% | [5] 37.7% | [6] -18.4%

Cn1c(=O)n2n(c1=O)C1C=CC2C2C=C(c3ccccc3)C21 (stereo not drawn)
inactive: [1] -18.4% | [2] -1.35% | [3] -0.8% | [4] 1.75% | [5] 36.5% | [6] 0.3%

Cn1nnnc1CC(=O)O
inactive: [1] 1.3% | [2] -12.9% | [3] 1.15% | [4] -22.8% | [5] -2.05% | [6] -12.5%

Cc1cc(S(=O)(=O)Nc2nnc3c(Cl)cc(C(F)(F)F)cn23)c(S)cc1Cl
inactive: [1] -30.2% | [2] -35.2% | [3] -33.4% | [4] -14.3% | [5] 13.9% | [6] -20%

CN(C)Cc1[nH]c(=O)[nH]c(=O)c1O
inactive: [1] -9.05% | [2] -8.75% | [3] -11.9% | [4] -38.8% | [5] -21.5% | [6] -45.3%

CCCCCCSC#N
inactive: [1] 34.8% | [2] 13.9% | [3] -8.75% | [4] 18.1% | [5] 15.2% | [6] 7.05%

O=c1[nH]c2ccccc2c(O)c1/C=N/C(=S)NC1CCCCC1
inactive: [1] -14.6% | [2] -36.3% | [3] -7.55% | [4] 14.9% | [5] 3.45% | [6] 9.25%

O=C(c1cccs1)c1ccc2ccccc2c1C(=O)O
inactive: [1] -6.95% | [2] -11% | [3] -0.85% | [4] 3.9% | [5] 58.5% | [6] 4.7%

CC1(O)/C=C\C=C(\CO)C2CC(C)(C)C2(O)CC1 (stereo not drawn)
inactive: [1] -29.9% | [2] -40% | [3] -43.1% | [4] -4.5% | [5] -46% | [6] -29.8%

Cc1nc(C)c(C(=O)NNC(N)=S)cc1C(=O)NNC(N)=S
inactive: [1] -10.2% | [2] -16.6% | [3] 0.95% | [4] -5.6% | [5] -27.6% | [6] -8.9%

CCCCCC(=O)c1ccc2[nH]c3c(C)cc([N+](=O)[O-])c(C)c3c2c1
inactive: [1] 3.65% | [2] -35.6% | [3] -34.6% | [4] -2.8% | [5] -17.2% | [6] -10.3%

O=C(O)c1cncc(-c2ccccc2)c1
inactive: [1] 38.2% | [2] 30.7% | [3] 23.4% | [4] 14.1% | [5] 3% | [6] 26%

c1ccc2cc(-c3csc4ccccc34)ccc2c1
inactive: [1] 12.8% | [2] -16.4% | [3] 17.1% | [4] -8.05% | [5] 15.4% | [6] 9.15%

CCOc1ccccc1NC(=O)C(=O)C(c1ccccc1)S(=O)(=O)Cc1ccccc1 (stereo not drawn)
inactive: [1] -1% | [2] -12.5% | [3] -10.1% | [4] 5.45% | [5] -7.35% | [6] -1.5%
